Here are results for 39 compounds from PubChem BioAssay (NCI).

Where “and” joins values, the source holds several entries; their conditions need not be identical. Equal values may be shown once. This is part of a sample that, as a whole, favours compounds with a hit. Of some 83,000 tested, about 20% had one in any assay.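 Compound tested at a single concentration for 48 hours in 96-well plates; a percent growth value below 10 was scored as active.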 Calls of active or inactive are those of the source.

For one assay, the system named is NCI-H322M lung. The assay is described as follows: NCI-60 one-dose screen, 48 h (100 = growth as untreated, 0 = no growth, -100 = all killed). Conditions: 10 µM. On the procedure: Growth inhibition of the NCI-H322M human Non-Small Cell Lung tumor cell line is measured as a screen for anti-cancer activity. Cells are grown in 96 well plates and exposed to the test compound for 48 hours. Compounds are tested at a single concentration, which is 10^-5 M for most compounds. The reported endpoint is percent growth (GI% or GIPRCNT), where numbers from 0 - 100% represent growth inhibition, and numbers from -100% - 0 represent cell death. For example, a value of 40 represents 60% growth inhibition. A value of 0 means no net growth occurred over the course of the experiment. A value of -40 indicates 40% of cells at the beginning of the experiment died by the end of the experiment. A value of -100 means all cells are dead at the end of the experiment.
NCI-60 Human Tumor Cell Lines Screen was performed using the standard one-dose NCI protocol, which is described in more detail at https://dtp.cancer.gov/discovery_development/nci-60/default.htm.
Compounds with GIPRCNT values below 10 were considered active. Activity score was based on GIPRCNT using the following formula: […]
Score is 0 for GIPRCNT values of 100 or above, 50 for GIPRCNT values of 0, and 100 for GIPRCNT values of -100.
Consider `COc1ccc(-c2cscc2N)cc1`, for which the growth was 95.6% (inactive).

The assay is the same for the next values; noted with them: 10 µM unless noted.
For `Cc1ccc(C(=Nc2ccccc2)N=P(c2ccccc2)(c2ccccc2)c2ccccc2)cc1`, the growth is -29.4% (active).

Turning to `N#CSCc1ccc(CSC#N)c(Cl)c1`, the growth is 106% (inactive).

Regarding `COc1ccc2nc3cc(Cl)ccc3c(NCCNc3c4ccc(Cl)cc4nc4ccc(OC)cc34)c2c1`, the growth is -86.6% (active). Regarding `C=CCOc1ccc(N=NC(C#N)C#N)cc1`, the growth was 93% (inactive). The same measure, in the same setting: in the case of `CN(C)c1ccc(C(=C2C=CC(=[N+](C)C)C=C2)c2ccc(N(C)C)cc2)cc1` (tested in a mixture with another compound) it was -27.7% (active). As for `O=C1N[C@H]2[C@H](CS[C@H]2CCCCC(=O)N(CCP(c2ccccc2)c2ccccc2)CCP(c2ccccc2)c2ccccc2)N1`, the growth is 79.2% (inactive). The same measure, in the same setting: next, `Cn1c2ccccc2c2nnc(N/N=C/c3ccccn3)nc21`: 11.8% (inactive).

Turning to `Cc1cc(N)c2ccccc2[n+]1CCCCCCCCCC[n+]1c(C)cc(N)c2ccccc21`, the growth was 11.2% (inactive) and 41.8% (inactive). As for `O=C1C2=C(Nc3cc([N+](=O)[O-])ccc3N2)OC1c1c2ccccc2cc2ccccc12` (stereo not given), the growth was 71.8% (inactive). Same read-out and setting: next, `COC(=O)[C@@]12OC[C@]34[C@H]([C@@H](O)[C@@H]1O)[C@@]1(C)[C@H](O)C(=O)C=C(C)[C@@H]1C[C@H]3OC(=O)C(OC(C)=O)[C@@H]24` (stereo not given in full): -28.9% (active); `COc1cc(/C=C(/C)C[N+](=O)[O-])ccc1O`: 92.5% (inactive). As to `C[n+]1c(/C=C/c2ccc([N+](=O)[O-])cc2)ccc2ccccc21`, the growth is 111% (inactive).

As for `CN(C)c1ccc(N=Nc2cccc3ccccc23)cc1`, the growth was 94.4% (inactive).

In the case of `Nc1nc(N)c2c(ccc3c2ccn3Cc2cccc([N+](=O)[O-])c2)n1`, the growth is -91.1% (active). On the same count and under the same terms, in the case of `O=C(Nc1ccccc1)c1cc(Cl)ccc1O` it was 83.1% (inactive). Regarding `Oc1c(Cl)c2ccccc2c2ccccc12`, the growth was 100% (inactive). Same read-out and setting: next, `C[N+](C)=c1ccc2nc3c(cc(NCCCNc4cc5oc6cc(=[N+](C)C)ccc-6nc5c5ccccc45)c4ccccc43)oc-2c1`: 25.3% (inactive); `CCCCCCCCCCCCCCCCCCOP(=O)([O-])OC1CC[N+](C)(C)CC1`: 59.2% (inactive) and 40% (inactive). The same measure, in the same setting: in the case of `C1=C(c2ccccc2)C(c2ccc(OCCN3CCCCC3)cc2)Oc2ccccc21` (stereo not given) it was 77.4% (inactive); in that of `COc1ccc(N=N/N=c2\sc3cc(OC)ccc3n2C)cc1`, 83.9% (inactive). The same measure, in the same setting: in the case of `Cc1ccc(N=C=C(c2ccccc2)c2ccccc2)cc1` it was 98.1% (inactive); in that of `CC1(C)CC([P+](c2ccccc2)(c2ccccc2)c2ccccc2)=NN1`, 81.1% (inactive). On to `O=C(Oc1cccc2cccnc12)c1ccccc1`, for which the growth was 107% (inactive) and 117% (inactive). Same read-out and setting: in the case of `CC(=O)ON=C1C=CC(=C(C#N)c2ccccc2)C=C1` it was 94.8% (inactive); in that of `Cc1ccc(NS(=O)(=O)c2ccc(C)cc2)cc1`, 102% (inactive) and 91.5% (inactive); in that of `CN=C(N)N/N=C(\C)c1ccc2c(c1)Cc1cc(/C(C)=N/NC(N)=NC)ccc1-2`, -1.93% (active). Take `CN1c2ccccc2C(C)(C)C12C=Cc1cc(O)ccc1O2` (stereo not given): the growth is 109% (inactive). On to `Cn1c2c(c3ccccc31)CCN1C[C@@H]3CCCC[C@H]3C[C@@H]21`, for which the growth was 6.3% (active). Still for that read-out and setting: next, `O=C(Nc1cccc(Br)c1)Oc1ccc(Cl)c2cccnc12`: 82.3% [100 µM] (inactive); `COc1ccccc1OC(=O)Oc1ccccc1OC`: 94.3% (inactive) and 99.5% (inactive); `CCCCCC(CCCCC)C(=O)O`: 103% (inactive). Regarding `CCN(CC)CC(C)(C)C(=O)/C=C/c1ccc(Cl)c(Cl)c1`, the growth is 22.7% (inactive). For the compound `Nc1nc(N)c2nc(CNc3ccc(C(=O)NC(CCC(=O)O)C(=O)O)cc3)cnc2n1` (stereo not given), the growth was 51.2% (inactive) and 50.8% (inactive). On the same count and under the same terms, in the case of `CC(=O)Nc1cccc2cc(O)ccc12` it was 110% (inactive) and 116% (inactive); in that of `Cc1c2ccccc2c(C)c2c1ccc1ccccc12`, 90.8% (inactive). On the same count and under the same terms, in the case of `CCC(CCCN(CC)CCc1ccccc1)OC(=O)c1cc(OC)c(OC)c(OC)c1` (stereo not given) it was 72.2% (inactive); in that of `COc1ccccc1/C=C\C(=O)c1ccccc1`, 95% (inactive). Same read-out and setting: next, `Cc1ccnc(NC(c2ccccc2)c2ccc3cccnc3c2O)c1` (stereo not given): 38.4% (inactive).

The same assay, now with this note: 100 µM.
With `COc1ccc(-c2cscc2N)cc1`, the growth is 73.9% (inactive).
